HEK293 tox: qHTS of GLP-1 Receptor Inverse Agonists: Cytotox Screen | hit rate 0.13% among 410,000 | HEK293 cAMP-luciferase reporter cells, luminescence, 24 h | Potency, µM (highest dose often 38.3 µM), inactives show at the top dose activity change, negative = inhibition, hits mostly inhibitors;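 note: loss of luciferase light is scored as toxicity; potency is the fitted concentration of half-maximal effect; % is set by controls: 0 for no effect and ±100 for the full control effect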
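Compound-treated cells are incubated 24 hr at 37 deg C under 5% CO2 after a 12 hour attachment period, then luciferase detection reagent is added and luminescence is measured following 12 min at room temperature; lowered signal indicates toxicity.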
TRPML1 agonist: qHTS for Agonists of the Human Mucolipin Transient Receptor Potential 1 (TRPML1); hit rate 0.12% among 410,000; activation, % (concentration not given with the values); Mucolipin-1 (Homo sapiens), Q9GZU1; TRPML1-expressing cells, Ca2+ dye fluorescence, FDSS; in the data active = activation above about 50%; inconclusive = mostly about 30% to 49%; note: 0% is about no effect
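Cells: TRPML1-DL, 1X Tet inducer, ~16 h at 37 degrees C/5% CO2. Dye: ABD Ca8 no-wash + quencher, 45-90 min RT. Read: 10 s baseline, compound add, 110 s agonist phase; 54-4 EC80 (4uM final), 110 s antagonist phase.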
TRPML1 blocker: qHTS for Inhibitors of the Human Mucolipin Transient Receptor Potential 1 (TRPML1); TRPML1-inducible cells, Ca2+ dye fluorescence, FDSS; hits give low values; inhibition of EC80 agonist-evoked calcium signal; activity change, negative = inhibition, % (no concentration beside the values); hit rate 0.02% among 390,000; AID 624415, 2012; in the data active = activity change below about -50%; inconclusive = between about -30% and that limit;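 note: stimulus is agonist 54-4 at its EC80 concentration; % is set by controls: 0 for no effect and ±100 for the full control effect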
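Calcium fluorescence in TRPML1-DL cells induced overnight with Tet: a 110 s read after compound pin addition, then a 110 s antagonist read after challenge with 54-4 at 4 uM final (EC80).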
TRHR enhancer: qHTS for Small Molecule Agonists and Allosteric Enhancers of Human TRH Receptor: Primary Screen for Enhancers | TRHR cells, fluo-8 calcium fluorescence, EC20 TRH enhancement | enhancement, % at 2 µM | hit rate 0.66% among 360,000; in the data active = enhancement above about 30%; note: 0% is about no effect
Target sequence (P34981 whole entry, looked up): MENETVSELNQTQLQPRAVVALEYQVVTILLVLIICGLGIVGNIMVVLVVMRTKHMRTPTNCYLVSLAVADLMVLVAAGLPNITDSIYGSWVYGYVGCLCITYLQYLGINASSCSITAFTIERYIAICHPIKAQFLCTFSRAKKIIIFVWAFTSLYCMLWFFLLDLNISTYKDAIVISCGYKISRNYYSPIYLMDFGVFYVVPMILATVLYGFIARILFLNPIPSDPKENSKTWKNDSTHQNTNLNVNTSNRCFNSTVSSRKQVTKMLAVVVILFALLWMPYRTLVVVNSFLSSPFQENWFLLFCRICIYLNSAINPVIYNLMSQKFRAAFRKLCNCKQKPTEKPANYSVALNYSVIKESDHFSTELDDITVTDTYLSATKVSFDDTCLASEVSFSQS
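Enhancer read-out: after compound pinning and an initial kinetic agonist-mode read, an EC20 of TRH (10 nM final) was injected and fluo-8 calcium signal (Ex 480/Em 530) followed at 1 s/cycle for 100 cycles in TRHR-expressing cells.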
PTHR1 ag: qHTS for PTHR1 Agonists: Primary Screen; Parathyroid hormone/parathyroid hormone-related peptide receptor (Homo sapiens), Q03431; HEK293 GP2 PTHR1 cells, GloSensor cAMP luminescence, 1 h; Potency, µM (top dose mostly 115 µM), for inactives: at the top dose activation, most hits filed as activators; hit rate 0.075% among 410,000; note: potency is the fitted concentration of half-maximal effect; nearly all actives have a fitted effect of over 55% in size
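HEK-293-derived GP2 cells expressing PTHR1 and a GloSensor cAMP reporter, 3,000/well, plated overnight, given luciferin plus IBMX (each 0.5 mM as added) for 1 h at 37 °C, then compound for 1 h at 37 °C. Luminescence was read after 15 min at room temperature.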
TRHR ag: qHTS for Small Molecule Agonists and Allosteric Enhancers of Human TRH Receptor: Primary Screen for Agonists. Thyrotropin-releasing hormone receptor (Homo sapiens), P34981. TRHR cells, calcium flux fluo-8, FDSS agonist mode. activation, % at 2 µM. hit rate 0.18% among 360,000; in the data active = activation above about 30%; note: 0% is about no effect
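Read-out: compound-evoked intracellular calcium rise in TRHR cells, fluo-8 dye, kinetic FDSS fluorescence at 1 s/cycle following a 10-cycle baseline. Cells cultured overnight before dye loading (30 min–1.5 h, RT).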
* = called active by the depositor; i = inactive; ? = inconclusive; . = no result given; [ ] = remark or other dose. Sampled rows, rich in hits. Any-hit rate of the full collection: about 0.93%. Unless noted, calls come from the whole dose curve; as a rule, active = well fitted curve in the direction sought with a large enough effect; inconclusive = small, poorly fitted or top-dose-only effect, or another doubt; inactive = no such curve, though single readings can be large; an effect the other way counts as inactive or inconclusive.

SMILES	HEK293 tox	TRPML1 agonist	TRPML1 blocker	TRHR enhancer	PTHR1 ag	TRHR ag
O=C(Nc1nnc(SCc2ccc(F)cc2)s1)c1cccnc1Cl	-10.9%	0.2	23.9	-0.5	-15.3%	0.0
CN(C)c1ccc(C=Cc2nccc3ccccc23)cc1	323.3%	13.0	.	.	-92.8%	.
Cc1ccc2nc(-c3ccc(NC(=O)COC(=O)c4ccc(Br)o4)cc3)sc2c1	-1.1%	0.5	3.2	4.5	-34.8%	0.5
O=C(CN1C2CCCC1CC(NC(=O)c1ccccc1)C2)Nc1ccccc1 (centres undefined)	14.3%	-0.7	8.2	39.7*	-5.9%	-2.0
CN(C)c1nc(C#N)nc(N(C)C)n1	-13.6%	-0.5	3.8	32.7*	-3.6%	-0.2
COc1ccc(Cl)cc1N(C)c1nc(N2CCN(S(=O)(=O)c3ccc(C)cc3)CC2)c2ccccc2n1	.	-0.5	.	.	.	.
O=C(NCC1CCCO1)c1ccc(NC(=O)c2cc(F)c(F)cc2Cl)cc1 (centres undefined)	0.9%	0.4	-12.3	32.8*	-15.2%	0.9
Cc1cc2oc(=O)cc(CN3CCC(C)CC3)c2cc1Cl	4.9%	-0.3	6.6	30.2*	-8.5%	0.2
O=S1(=O)CCO[C@H]2CCCC[C@@H]2N1Cc1ccccc1	.	-1.2	.	.	.	.
O=C(/C=C/c1cn(CC(O)CN2CCOCC2)c2ccccc12)c1cccs1 (centres undefined)	.	.	.	-0.1	.	31.5*
CCCCCCCCN1[C@@H](CC(=O)OC)c2ccc(/C=C/C(=O)OC)cc2S1(=O)=O	.	-0.7	.	.	.	.
COc1ccc(NC(=O)CCCc2nnc3n(C)c(=O)c4sccc4n23)cc1	0.4%	3.7	1.0	-5.2	i	-0.1
Cc1cc(=O)[nH]c(N=N/C(=N/Nc2ccc(O)cc2)c2ccccc2)n1	-22.8%	1.3	-6.8	23.7	-51.5%[57.5 µM]	-0.6
CSc1nnc(N2C(=O)C(O)=C(C(=O)c3ccco3)C2c2ccc(F)cc2)s1 (centres undefined)	0.1%	-0.4	-9.7	2.6	-16.9%	36.4*
O=C(NCCc1ccccc1)C1CCCN1S(=O)(=O)c1cccc2nsnc12 (centres undefined)	2.1%	-0.5	-9.9	-2.4	-19.7%	-0.3
COC(=O)C(CC(C)C)Oc1ccc2c(C)cc(=O)oc2c1 (centres undefined)	-17.8%	0.3	9.7	36.4*	-5.0%[57.5 µM]	-0.6
COc1ccccc1-c1ccc(/C=C2\C=CC(=O)O2)o1	16.5%	84.3*	-16.7	4.2	-10.2%	73.0*
CCCCCCCC(O)CC(CC1CCCCC1)C(=O)NN (centres undefined)	-5.2%	-0.3	-12.3	32.9*	-2.1%	0.0
CCOC1=C/C(=C/c2c(N)n3nc(S(=O)(=O)CC)sc3nc2=O)C=CC1=O	7.5%	18.4	-4.8	0.4	i	33.2*
CCOc1cccc(C2C=C(c3ccc4c(c3)OCO4)NC(c3ccc(Cl)cc3)N2)c1O (centres undefined)	.	0.3	.	.	.	.
Cc1ccc(C(=O)n2nc(C)c(S(=O)(=O)N3CCCCCC3)c2C)cc1C	2.5%	0.8	0.0	34.9*	-16.3%	0.1
Cc1ccc(NC(=O)COC(=O)c2ccccc2OCC(=O)Nc2ccc(Br)cc2)c(Br)c1	.	-0.3	.	.	.	.
CCCCNc1ccc(/C=C2\C=Cc3ccccc32)cc1	.	-0.2	.	.	.	.
c1ccc(CNCc2nnc(-c3cc4ccccc4[nH]3)s2)cc1	.	.	.	3.6	.	0.8
CCCNC(=O)C(=O)NCC1CCCN1CC (centres undefined)	-0.1%	0.8	3.8	27.1	i	0.4
SMILES	HEK293 tox	TRPML1 agonist	TRPML1 blocker	TRHR enhancer	PTHR1 ag	TRHR ag
O=C(NC(=S)N1CCc2ccccc21)c1ccccc1Cl	?	0.1	7.8	-2.3	-66.3%	0.3
COc1ccc(/C=N/NC(=O)c2cccnc2)cc1CN1CCOCC1	-11.0%	-0.4	53.7	-0.5	-23.0%	0.9
O=[S+]([O-])(c1ccc2c(c1)OCCO2)N1CCN([S+](=O)([O-])c2c(F)cc(F)cc2Br)CC1	.	.	.	-0.7	.	-1.8
O=C1N/C(=N\N=C\c2ccco2)SC1Cc1ccccc1[N+](=O)[O-] (centres undefined)	3.98µM*	0.9	1.7	-5.5	-15.7%	-0.3
O=C(Nc1nnc(SCc2ccc(F)cc2)s1)c1ccccn1	5.62µM*	-0.2	3.2	0.2	-18.6%	0.5
COc1ccc(N=Cc2sc(O)c3ccccc23)cc1	43.4%	84.4*	-29.3	9.6	-39.3%	-0.9
CCN(CC)c1ccc2cc(-c3nc(-c4ccccc4)no3)c(=O)oc2c1	57.5%	28.1	-7.7	3.7	-19.4%	55.4*
CC(=O)NC(c1ccco1)c1cc(Br)c2cccnc2c1O (centres undefined)	.	.	.	-5.8	.	0.2
COc1ccc(Cl)cc1NC(=S)N1CC(C)OC(C)C1 (centres undefined)	1.3%	0.7	23.9	33.0*	i	0.3
O=C(Nc1ccccc1Sc1ccccc1)c1cnn2c1NC(=C1CC1)C=C2C(F)(F)F	.	0.4	.	.	.	.
COc1ccc(OC)c(NS(=O)(=O)c2ccc(N3CCCC3=O)cc2)c1	-49.6%	0.3	-10.8	33.9*	-4.8%	-0.5
Nc1ncnc(Sc2ncccn2)c1[N+](=O)[O-]	11.2µM*	0.8	20.2	-1.0	-55.0%	0.4
Fc1ccc(-n2cc(-c3ccccc3)c3c(NCCc4ccccc4)ncnc32)cc1	3.3%	0.9	64.9	1.4	-20.0%	0.6
CN(C)c1ccc(/C=C2\C(=N)N3N=C(CC(=O)N4CCCCC4)SC3=NC2=O)cc1	136.2%	25.7	9.4	0.6	i	30.6*
NC(=S)NN=C(c1ccc(F)cc1)C1CC1	10µM*	-0.6	-6.3	.	-19.6%	.
Cc1ccc(NS(=O)(=O)c2cccc(C(=O)NCC3(N(C)C)CCCCC3)c2)cc1	-15.8%	3.0	-7.3	-4.7	-49.2%	0.5
O=C(Nc1ccc(F)cc1)Nc1ccc2c(c1)CCC2	5.7%	1.1	2.6	35.2*	-23.9%	0.6
O=C(NNC(=S)Nc1ccccc1)c1cccnc1	?	-0.7	30.1	40.8*	i	-0.4
CCOC(=O)CCc1cc(F)c(S(=O)(=O)N2CCN(S(=O)(=O)c3ccc4c(c3)OCCO4)CC2)cc1F	.	.	.	3.1	.	-0.5
Cc1ccc(C(=O)/C=C/c2cn(CC(O)CN3CCOCC3)c3ccccc23)cc1 (centres undefined)	71.7%	5.0	6.1	-1.2	-49.6%	10.1
CC(=O)Nc1ccc(/C=C/c2ccccn2)cc1	.	-0.1	.	.	.	.
